{"source": "PubChem BioAssay AID504861", "about": "(Broad Institute, 2011)", "note": "Hit rate of the full screen: of about 1,200 compounds, about 290 (24%) were called active. Roughly 3% stayed inconclusive and do not appear here.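 Rule for the calls: active = compounds lowering cell viability signal with fitted half-maximal concentration at most ten times their highest tested concentration; inconclusive = flat fit with 30 to 70% signal loss, or poor fit; inactive = the rest.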 Not all results are given here. Entries with a potency or affinity are not part of this list.", "data": [{"assay": "cytotoxicity in HEK293T cells – cell-based, CellTiter-Glo luminescence, cherry-picks, cytotoxicity control for LMP1 NF-kB inhibitor project, dose response (AID 504861)", "conditions": "HEK293T viability, CellTiter-Glo ATP luminescence, 48 h; series mostly up to 26 µM", "values": [{"smiles": "CCN(CC(=O)Nc1ccc(NC(C)=O)cc1)C(=O)c1cccnc1Sc1ccc(C)c(C)c1", "outcome": "inactive"}, {"smiles": "Cc1ccccc1C(=O)NC(=S)Nc1ccc(N2CCN(C(=O)c3ccccc3)CC2)cc1", "outcome": "inactive"}, {"smiles": "Cc1ccc(CNC(=O)C(=O)NCC2OCCN2S(=O)(=O)c2ccc(Cl)cc2)cc1", "note": "(stereo not drawn)", "outcome": "inactive"}, {"smiles": "CN1CCN(/N=C/c2ccc(N(c3ccccc3)c3ccccc3)cc2)CC1", "outcome": "inactive"}, {"smiles": "COc1cccc(/C=N/Nc2ncnc(N)c2[N+](=O)[O-])c1OC", "outcome": "inactive"}, {"smiles": "O=[N+]([O-])c1ccc(O)c(/C=N/Nc2ncnc3c2cnn3-c2ccccc2)c1", "outcome": "inactive"}, {"smiles": "Cc1cc(C(=O)COc2cccnc2[N+](=O)[O-])c(C)n1-c1ccccc1F", "outcome": "inactive"}, {"smiles": "Cc1ccsc1-c1nc(CSCC(=O)N2CCN(c3ccccc3)CC2)c(C)o1", "outcome": "inactive"}, {"smiles": "Oc1c(N=NC(=S)Nc2ccccc2F)c2ccccc2n1Cc1ccc(F)cc1", "outcome": "inactive"}, {"smiles": "COc1ccc(Cn2c(SCc3cc(C)ccc3C)nc3cc(OC)c(OC)cc3c2=N)cc1", "outcome": "inactive"}, {"smiles": "COc1ccc(-c2cn3nc4c(nc3n2)CCCC4)cc1", "outcome": "inactive"}, {"smiles": "CCOC(=O)C1=C(C)NC(C)=C(C(=O)OCC)C1C(=O)OCC(=O)N(C)C1CCS(=O)(=O)C1", "note": "(stereo not drawn)", "outcome": "inactive"}, {"smiles": "O=C(CCCN1C(=O)/C(=C/c2ccccc2Cl)SC1=S)NNC(=O)c1ccccc1Cl", "outcome": "inactive"}, {"smiles": "Cc1cc(C(=O)CSc2nnc(-c3cccs3)o2)c(C)n1-c1ccccc1", "outcome": "inactive"}, {"smiles": "O=C(O)CN1C(=O)/C(=C\\c2ccccc2OCc2ccc(Cl)cc2Cl)SC1=S", "outcome": "inactive"}, {"smiles": "O=c1c2cnn(-c3ccccc3)c2nc(-c2cccs2)n1-c1ccc(Br)cc1", "outcome": "inactive"}, {"smiles": "COc1ccc(N2CCN(CCNC(=O)CCCn3c(=O)[nH]c4cc(Cl)ccc4c3=O)CC2)cc1", "outcome": "inactive"}, {"smiles": "COc1ccc(NC(=O)c2ccc(-c3ccccc3)cc2)cc1S(=O)(=O)N1CCOCC1", "outcome": "inactive"}, {"smiles": "COc1cc(C(=S)N2CCOCC2)cc(OC)c1OC(=O)c1ccc(F)cc1", "outcome": "inactive"}, {"smiles": "CC(C)CCNC(=O)C1CCN(S(=O)(=O)c2ccc3c(c2)CC(C)N3C(=O)C2CC2)CC1", "note": "(stereo not drawn)", "outcome": "inactive"}, {"smiles": "COc1ccc(OC)c(S(=O)(=O)NC(C)CCc2ccccc2)c1", "note": "(stereo not drawn)", "outcome": "inactive"}, {"smiles": "COc1ccc(C(=O)CSc2nnc(Cc3ccccc3)o2)cc1", "outcome": "inactive"}, {"smiles": "Cc1ccc(-c2nc3cccnc3o2)cc1NC(=O)COc1ccc(C(C)(C)C)cc1", "outcome": "inactive"}, {"smiles": "CCc1ccc(C(=O)COC(=O)c2cccc(N3C(=O)c4c(C)nc5ccccc5c4C3=O)c2)cc1", "outcome": "inactive"}, {"smiles": "CCOC(=O)Cc1csc(N/N=C\\c2ccc(N(C)C)cc2)n1", "outcome": "inactive"}, {"smiles": "O=C(OCc1ccccc1F)c1cc2ccccc2cc1O", "outcome": "inactive"}, {"smiles": "Cc1cc(OCC(=O)Nc2cnn(CCCC(=O)O)c2)ccc1Cl", "outcome": "inactive"}, {"smiles": "C=CCn1c(SCc2ccc3nonc3c2)nnc1-c1cccs1", "outcome": "inactive"}, {"smiles": "CCOC(=O)c1sc(NC(=O)CNCc2ccccn2)c(C(=O)OCC)c1C", "outcome": "inactive"}, {"smiles": "Cc1ccc(-n2ccc(=O)c(C(=O)Nc3ccc(S(=O)(=O)N4CCOCC4)cc3)n2)cc1", "outcome": "inactive"}, {"smiles": "Cc1ccnc(NC(=O)c2sc3ccccc3c2Cl)c1", "outcome": "inactive"}, {"smiles": "Oc1c(N=NC(=S)Nc2ccccc2F)c2ccccc2n1Cc1ccccc1", "outcome": "inactive"}, {"smiles": "Cc1ccc(S(=O)(=O)NC(CC(C)C)C(=O)NCC(c2ccco2)N2CCCCC2)cc1", "note": "(stereo not drawn)", "outcome": "inactive"}, {"smiles": "CCCCCn1c(N2CCOCC2)nc2c1c(=O)n(CC(N)=O)c(=O)n2C", "outcome": "inactive"}, {"smiles": "O=C(NCCOc1ccccc1)c1ccc2c(c1)OCO2", "outcome": "inactive"}, {"smiles": "C(=Cc1nc2ccccc2o1)c1ccc2c(c1)OCO2", "outcome": "inactive"}, {"smiles": "Cc1cc(C)c(OCCn2ccnc2)c(C)c1", "outcome": "inactive"}, {"smiles": "COc1ccc2oc(C(=O)NCCc3ccccc3)c(C)c2c1", "outcome": "inactive"}, {"smiles": "COc1ccc(-c2nnc(NC(=O)c3ccc(S(=O)(=O)N4CCCc5ccccc54)cc3)o2)cc1", "outcome": "inactive"}, {"smiles": "O=C1N[C@@H](Cc2c[nH]c3ccccc23)COC(=O)[C@H](Cc2ccc(F)cc2)C/C=C\\C[C@H]1CC(=O)N(CCO)Cc1ccccc1", "outcome": "inactive"}, {"smiles": "Cc1sc2ncnc(N3CCC(C(=O)Nc4ccccc4C(C)(C)C)CC3)c2c1C", "outcome": "inactive"}, {"smiles": "Cc1sc2ncn(CC(=O)N3CCC(C(N)=O)CC3)c(=O)c2c1S(=O)(=O)N1CCOCC1", "outcome": "inactive"}, {"smiles": "O=c1oc2ccccc2c(O)c1/C=N/c1ccccn1", "outcome": "inactive"}, {"smiles": "CC1(C)Cc2nc3sc4c(SCC(=O)O)ncnc4c3cc2CO1", "outcome": "inactive"}, {"smiles": "COc1ccc(C(=O)N2CC(=O)Nc3ccccc32)cc1S(=O)(=O)N1CCCC1", "outcome": "inactive"}, {"smiles": "CCOc1ccc(S(=O)(=O)N2CCC(C(=O)NCCc3ccc(S(N)(=O)=O)cc3)CC2)cc1", "outcome": "inactive"}, {"smiles": "CCOc1ccc(NC(=S)N=Nc2c(O)[nH]c3ccccc23)cc1", "outcome": "inactive"}, {"smiles": "CSc1oc(-c2ccc(F)cc2)nc1S(=O)(=O)c1ccc(F)cc1", "outcome": "inactive"}, {"smiles": "O=C(CN1C(=O)C2C3C=CC(C3)C2C1=O)NCCC1=CCCCC1", "note": "(stereo not drawn)", "outcome": "inactive"}, {"smiles": "O=C(Cc1ccc(Cl)cc1)NCC(=O)N1CCCCC1", "outcome": "inactive"}, {"smiles": "CCCCN1C2CCCC1CC(NC(=O)C1CCCCC1)C2", "note": "(stereo not drawn)", "outcome": "inactive"}, {"smiles": "CCc1sc(C(=O)Nc2nc(-c3ccccn3)cs2)cc1C", "outcome": "inactive"}, {"smiles": "Cc1ccc(C(=O)Nc2nnc(SCC(=O)N3CCCc4ccccc43)s2)cc1", "outcome": "inactive"}, {"smiles": "Cc1cccc(CNc2ncnc3ccc(-c4ccoc4)cc23)c1", "outcome": "inactive"}, {"smiles": "COCCn1c(C)cc(C(=O)CSc2nnc3ccccn23)c1C", "outcome": "inactive"}, {"smiles": "Cc1ccc(S(=O)(=O)N2c3ccccc3-c3c(ssc3=S)C2(C)C)cc1", "outcome": "inactive"}, {"smiles": "Nc1ncnc2c1c(-c1ccc(Oc3ccccc3)cc1)cn2C1CCCC1", "outcome": "inactive"}, {"smiles": "O=C(Nc1cc(C(F)(F)F)cc(C(F)(F)F)c1)Nc1cnn(-c2ccc([N+](=O)[O-])cc2)c1C(F)(F)F", "outcome": "inactive"}, {"smiles": "CCOc1ccc(NC(=O)c2ccc(N3CC4CC(C3)c3cccc(=O)n3C4)c(NC(=O)c3cccnc3)c2)cc1", "note": "(stereo not drawn)", "outcome": "inactive"}, {"smiles": "Cc1cccc(S(=O)(=O)N2CCCc3ccccc32)c1", "outcome": "inactive"}, {"smiles": "COc1ccc(OC)c(NC(=O)COc2coc(CN3CCc4ccccc43)cc2=O)c1", "outcome": "inactive"}, {"smiles": "Nc1ccc(CCNc2ncnc3c2ncn3[C@@H]2O[C@H](CO)[C@@H](O)[C@H]2O)cc1", "outcome": "inactive"}, {"smiles": "COc1ccc(-c2cc(C(F)(F)F)n3nc(C(=O)N4CCOCC4)nc3n2)cc1", "outcome": "inactive"}, {"smiles": "O=C(Nc1ccc2c(c1)C(=O)OC2)c1ccc(C(F)(F)F)cc1", "outcome": "inactive"}, {"smiles": "O=C(Cn1nc(C(F)(F)F)c2c1CCC2)NC1CCCCC1", "outcome": "inactive"}, {"smiles": "O=[N+]([O-])c1cc(/C=N\\O)ccc1Oc1ccc(F)cc1", "outcome": "inactive"}, {"smiles": "O=C(NNC(=S)Nc1ccc(Cl)c(Cl)c1)c1ccccn1", "outcome": "inactive"}, {"smiles": "COc1cc2cc(C(=O)Nc3ccc4c(c3)OCCO4)[nH]c2cc1OC", "outcome": "inactive"}, {"smiles": "CC(=O)Nc1ccc(NC(=O)C(c2ccccc2)c2ccccc2)cc1", "outcome": "inactive"}, {"smiles": "COCCCn1cnnc1SCC(=O)Nc1ccc(S(=O)(=O)N2CCCC2)cc1", "outcome": "inactive"}, {"smiles": "CC1CCN(C(=O)/C(=C\\c2cccs2)NC(=O)c2ccccc2)CC1", "outcome": "inactive"}, {"smiles": "COc1ccc(C=C2OC(=O)C(C(C)=O)=C2O)cc1", "outcome": "inactive"}, {"smiles": "Cc1cc(C(=O)CN2C(=O)c3ccccc3C2=O)c(C)n1Cc1cccs1", "outcome": "inactive"}, {"smiles": "Cc1cccc(C)c1NC(=O)CN(C)CC(=O)Nc1ccccc1Oc1ccccc1", "outcome": "inactive"}, {"smiles": "COCCn1c(SCC(=O)NCc2ccco2)nnc1-c1c[nH]c2ccccc12", "outcome": "inactive"}, {"smiles": "c1ccc(OCCSc2nnc3sc4ccccc4n23)cc1", "outcome": "inactive"}, {"smiles": "CC(C)Oc1ccc(C2CC(=O)NC2=O)cc1", "note": "(stereo not drawn)", "outcome": "inactive"}, {"smiles": "COCC(=O)N(C)c1nnc(-c2ccccn2)s1", "outcome": "inactive"}, {"smiles": "CCOC(=O)c1c2c(n(C)c1C)C(=O)C(=O)c1ccc(Br)cc1-2", "outcome": "inactive"}, {"smiles": "CCOC(=O)N1CCC(n2c(=S)[nH]c3ccccc3c2=O)CC1", "outcome": "inactive"}, {"smiles": "N#CC(C#N)c1ccnc2ccccc12", "outcome": "inactive"}, {"smiles": "O=C(O)/C=C/c1ccc(Cn2ccnc2)cc1", "outcome": "inactive"}, {"smiles": "CCN1CCN(Cc2ccc(NC(=O)c3ccc(C)c(NC(=O)c4cccc5[nH]ccc45)c3)cc2C(F)(F)F)CC1", "outcome": "inactive"}, {"smiles": "Cc1ccc(C(=O)Nc2cccc(C(F)(F)F)c2)cc1NC(=O)c1ccno1", "outcome": "inactive"}, {"smiles": "Cc1ccc(C(=O)Nc2cccc(C(F)(F)F)c2)cc1Nc1ncnc2nc[nH]c12", "outcome": "inactive"}, {"smiles": "CCN1CCN(Cc2ccc(NC(=O)c3ccc(C)c(NC(=O)c4nccn4C)c3)cc2C(F)(F)F)CC1", "outcome": "inactive"}, {"smiles": "CCN1CCN(Cc2ccc(NC(=O)c3ccc(C)c(NC(=O)c4ccno4)c3)cc2C(F)(F)F)CC1", "outcome": "inactive"}, {"smiles": "CCN1CCN(Cc2ccc(NC(=O)c3ccc(C)c(NC(=O)N4CCNC4=O)c3)cc2C(F)(F)F)CC1", "outcome": "inactive"}, {"smiles": "COc1cccc(CC(=O)NNC(=O)c2ccc3c(c2)OCO3)c1", "outcome": "inactive"}, {"smiles": "COC(=O)c1c(O)ccc(Oc2ccccc2)c1C(=O)OC", "outcome": "inactive"}, {"smiles": "CCC(=O)NC(=S)Nc1ccccc1C(F)(F)F", "outcome": "inactive"}, {"smiles": "N#CC1=C(N)N2C(=C(C#N)C1c1cccc(Br)c1)Nc1ccccc12", "note": "(stereo not drawn)", "outcome": "inactive"}, {"smiles": "C[C@@H](C(=O)Nc1ccc2c(c1)OCCO2)n1c(=O)[nH]c2ccccc2c1=O", "outcome": "inactive"}, {"smiles": "Cc1nnc(SCC(=O)N2CCC(c3noc4ccc(F)cc34)CC2)s1", "outcome": "inactive"}, {"smiles": "S=C1SCN(Cc2ccco2)CN1Cc1ccco1", "outcome": "inactive"}, {"smiles": "O=C(CN(Cc1cccs1)C(=O)CNS(=O)(=O)c1ccccc1)NCc1ccco1", "outcome": "inactive"}, {"smiles": "COC(=O)c1ccc2nc(-c3cccc(N)c3)cn2c1", "outcome": "inactive"}, {"smiles": "Cc1ccc(S(=O)(=O)N2CCN(C(=O)CSc3nnnn3C)C2)cc1", "outcome": "inactive"}, {"smiles": "O=C(O)C1CC(=O)N(c2ccc(Br)cc2)C1", "note": "(stereo not drawn)", "outcome": "inactive"}, {"smiles": "CCOc1ccc(C(=O)NC(=S)N(Cc2ccccc2)Cc2ccccc2)cc1", "outcome": "inactive"}, {"smiles": "COCCn1c(C)cc(C(=O)COc2ccc(C)nc2[N+](=O)[O-])c1C", "outcome": "inactive"}, {"smiles": "C=CCN(c1ccc(C(=O)Nc2ccc3c(c2)n(C)c(=O)n3C)cc1)S(C)(=O)=O", "outcome": "inactive"}, {"smiles": "CC(C)N1CCN(c2ccc(OC[C@H]3CO[C@](Cn4cncn4)(c4ccc(Cl)cc4Cl)O3)cc2)CC1", "outcome": "inactive"}]}]}
